# Test results as given in the supplement of paper PMC7411640.
# Counter-ions that a name gives are not always drawn.
# Tested on: MDA-MB-468
# Test: phospho-S6 immunofluorescence (DAPI-normalised), per-plate z-score; higher = higher phospho-S6 signal (less pathway suppression)
# Conditions: 24 h
# Method: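 GPCR-targeted compound library (MedChemExpress HY-L006) tested on MDA-MB-468 PTEN-null TNBC cells in 384-well plates at 0.1, 1 or 10 uM, combined with vehicle, GDC0941 450 nM or lapatinib 1 uM, for 24 h. Phospho-S6 (S240/244) immunofluorescence normalised to DAPI and expressed as a per-plate z-score; values are the mean of biological triplicates.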
Structure (SMILES),phospho-S6 immunofluorescence (z-score) (co-treatment: GDC0941 450 nM),phospho-S6 immunofluorescence (z-score) (co-treatment: lapatinib 1 uM),phospho-S6 immunofluorescence (z-score) (co-treatment: vehicle)
C[C@H](NC(=O)c1cc(Cl)ccc1Oc1ccc(F)cc1)c1ccc(C(=O)O)cc1 (compound 10 µM),-0.64,0.18,0.3
Cc1cc(C(C)(C)C)c(O)c(C)c1CC1=NCCN1 [Oxymetazoline (hydrochloride)] (compound 10 µM),0.28,-0.17,-0.03
CC(=O)Nc1cccc2c1c(Sc1ccc(Cl)cc1)c(C)n2CC(=O)O (compound 10 µM),0.52,0.08,-0.17
CCOC(=O)O[C@]1(C(=O)OCCl)CC[C@H]2[C@@H]3CCC4=CC(=O)C=C[C@]4(C)[C@H]3[C@@H](O)C[C@@]21C [Loteprednol Etabonate] (compound 10 µM),-0.86,0.31,-1.08
Cc1cc(C)nc(NS(=O)(=O)c2ccc(NC(=S)NC(=O)COc3ccc(Br)cc3Cl)cc2)n1 (compound 10 µM),0.46,-0.41,0.28
C[C@H]1C[C@H]2[C@@H]3CCC4=CC(=O)C=C[C@]4(C)[C@H]3C(=O)C[C@]2(C)[C@@]1(O)C(=O)CO [Meprednisone] (compound 10 µM),0.11,-0.5,-0.52
C[N+](C)(C)CCOC(N)=O [Carbamoylcholine (chloride)] (compound 10 µM),0.06,0.02,0.87
CN1CCC(=C2c3ccccc3C=Cc3ccccc32)CC1 [Cyproheptadine (hydrochloride)] (compound 10 µM),-0.64,-1.26,0.16
CC[C@@H]1C(=O)OC[C@@H]1Cc1cncn1C [Pilocarpine (Hydrochloride)] (compound 10 µM),-0.79,-0.13,-0.68
CCCCC(=O)N(Cc1ccc(-c2ccccc2-c2nnn[nH]2)cc1)[C@H](C(=O)O)C(C)C.CCOC(=O)[C@H](C)C[C@@H](Cc1ccc(-c2ccccc2)cc1)NC(=O)CCC(=O)O (compound 10 µM),0.23,0.37,0.21
CCOc1cc(N)c(Cl)cc1C(=O)NCC1CN(Cc2ccc(F)cc2)CCO1 (centres undefined) [Mosapride (citrate)] (compound 10 µM),0.76,0.46,0.79
CC(C)(C)C(=O)C(=Nc1ccc(Cl)cc1)NNc1ccc(Cl)cc1 (compound 10 µM),-3.52,-6.25,-3.76
CN1CCC(=C2c3ccccc3C=Cc3ccccc32)CC1 [Cyproheptadine (hydrochloride sesquihydrate)] (compound 10 µM),0.49,-0.96,-0.87
COc1ccc2c(c1OC)C(=O)O[C@@H]2[C@H]1c2c(cc3c(c2OC)OCO3)CCN1C [Noscapine] (compound 10 µM),0.49,0.12,0.47
CCCN[C@H]1CCc2nc(N)sc2C1 [Pramipexole (dihydrochloride)] (compound 10 µM),0.87,0.31,0.17
CCCc1nc(C(C)(C)O)c(C(=O)O)n1Cc1ccc(-c2ccccc2-c2nnn[nH]2)cc1 [Olmesartan] (compound 10 µM),0.13,0.28,-0.82
CCCCc1ccc(NS(=O)(=O)c2ccc(F)cc2)cc1 (compound 10 µM),-3.59,-8.48,-10.2
COc1cc(N)c(Cl)cc1C(=O)NC1CCN(CCCOc2ccc(F)cc2)CC1OC (centres undefined) [Cisapride] (compound 10 µM),-1.02,-1.88,-0.58
CC(C)(O)c1ccccc1CC[C@@H](SCC1(CC(=O)O)CC1)c1cccc(/C=C/c2ccc3ccc(Cl)cc3n2)c1 [Montelukast (sodium)] (compound 10 µM),0.45,0.97,1.39
Cc1c(Cc2ccc3ccccc3n2)c2cc(F)ccc2n1CC(=O)O (compound 10 µM),0,0.39,0.58
Cc1cc(OCCCS(C)(=O)=O)cc(C)c1-c1cccc(COc2ccc3c(c2)OC[C@H]3CC(=O)O)c1 (compound 10 µM),-1.06,0.1,-0.32
COc1ccc(CNC(=O)c2cc(-c3cncc(C)c3)ncc2-c2nccs2)nc1OC (compound 10 µM),-0.61,-0.5,0.26
CCCC1O[C@@H]2C[C@H]3[C@@H]4CCC5=CC(=O)C=C[C@]5(C)[C@H]4[C@@H](O)C[C@]3(C)[C@]2(C(=O)CO)O1 (some centres undefined) [Budesonide] (compound 10 µM),-0.53,-0.12,-0.2
